Assay results reported in PubChem BioAssay AID1634 (National Center for Advancing Translational Sciences (NCATS), 2009).
The whole screen tested about 260,000 compounds, of which about 150 (0.058%) were called active. Shown is part of a subset that was picked to be rich in actives. A number with no mark means an inactive call. The call rests on the fitted dose curve; in most records, active means well fitted inhibition curve with a large enough effect; inconclusive means small, poorly fitted or top-dose-only effect; inactive means no such curve, though single readings can be large or run the other way.

target: Pyruvate kinase PKM (Homo sapiens) (UniProt P14618); assay: qHTS Assay for Inhibitors of Human Muscle isoform 2 Pyruvate Kinase; conditions: purified PKM2, ATP generation, Kinase-Glo luminescence; series mostly up to 57.5 µM; activity change, negative = inhibition: at the top concentration; further: nearly all actives have a fitted effect of over 60% in size;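 on activity change, negative = inhibition: plate controls were uninhibited enzyme wells for no effect and no-enzyme wells for full effect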
Procedure: NIH Chemical Genomics Center [NCGC] Matthew G. Vander Heiden, M.D., Ph.D. [Harvard Medical School, 77 Avenue Louis Pasteur, Boston, MA 02115] […] ATP generation was detected in a coupled reaction by luciferase-mediated luminescence, an ATP-dependent process. […] The enzyme was assayed at an intermediate level of activity to screen for both inhibitors and activators.
NCGC Assay Protocol Summary: Three uL of substrate mix (at r.t.) in assay buffer (50 mM Imidazole pH7.2, 50 mM KCl, 7 mM MgCl2, 0.01% Tween 20, 0.05% BSA) was dispensed into white solid bottom 1,536 well microtiter plates so that the final concentrations of substrates in the assay were 0.1 mM ADP and 0.5 mM PEP. 23 nL of compound were delivered by a pin tool and 1 uL of enzyme mix in assay buffer (4 degree Celsius) was added. Plates were incubated at room temperature for 1 hour. Two uL of detection mix (Kinase-Glo, Promega; at 4 degree Celsius protected from light) was added and luminescence read by a ViewLux (Perkin Elmer) at 5 second exposure/plate. Data were normalized to the uninhibited and AC100 inhibition (no enzyme). To monitor activation, the first column contained a titration of the activator, NCGC00031955-01 (16-point 1:2 dilutions in duplicate starting at 57 uM) and the first 16 rows of column 4 contained 57 uM of NCGC00031955-01.
Potency means the concentration at half of the fitted maximal effect.

Pyruvate kinase PKM (Homo sapiens), sequence (P14618 whole entry, looked up, canonical isoform): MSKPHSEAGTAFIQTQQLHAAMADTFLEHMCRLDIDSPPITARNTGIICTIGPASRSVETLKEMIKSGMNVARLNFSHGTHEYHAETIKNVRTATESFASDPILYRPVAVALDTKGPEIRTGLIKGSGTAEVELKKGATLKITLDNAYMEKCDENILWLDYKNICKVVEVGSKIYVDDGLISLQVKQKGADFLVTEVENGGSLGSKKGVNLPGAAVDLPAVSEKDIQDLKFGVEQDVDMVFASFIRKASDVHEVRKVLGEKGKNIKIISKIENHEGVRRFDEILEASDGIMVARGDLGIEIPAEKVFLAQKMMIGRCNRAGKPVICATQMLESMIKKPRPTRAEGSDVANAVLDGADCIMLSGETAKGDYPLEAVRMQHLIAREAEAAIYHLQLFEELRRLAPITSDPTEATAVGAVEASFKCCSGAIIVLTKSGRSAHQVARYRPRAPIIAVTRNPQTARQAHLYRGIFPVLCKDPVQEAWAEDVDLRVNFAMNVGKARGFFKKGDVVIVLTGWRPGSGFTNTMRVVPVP

| SMILES | activity change, negative = inhibition [%] | Potency |
| --- | --- | --- |
| CCC(C)(C)NC(=O)C1c2ccccc2Oc2ccccc21 | 30.6 | – |
| CN(CCc1ccccc1)c1ccc([N+](=O)[O-])cn1 | 41.5 | – |
| O=C(CSc1nnc(-c2ccc(NS(=O)(=O)c3ccccc3)cc2)o1)NCC1CCCO1 (stereo not drawn) | 41.2 | – |
| Cn1c(SCC(=O)N/N=C/c2ccc(O)c(O)c2)nc2ccccc21 | 61.5 | – |
| NC(=O)COC(=O)/C=C/c1ccc2ccccc2n1 | 57.7 | – |
| Cc1noc(C)c1C(=O)OCC(=O)N1CCN(S(=O)(=O)c2ccc3ccccc3c2)CC1 | 50.8 | – |
| O=C(Nc1ccc(Br)c2cccnc12)c1ccc(Cn2cc([N+](=O)[O-])cn2)o1 | 34.6 | – |
| CN(C)/C=C1\C=C(c2ccccc2)OC1=O | 30.6 | – |
| CSC1=NCCN1C(=O)Cc1cccc2ccccc12 | 31.8 | – |
| O=C(NCc1ccccn1)c1ccc2nc(-c3ccco3)c(-c3ccco3)nc2c1 | 29.2 | – |
| Cc1ccc(S(=O)(=O)N2CCCC2C(=O)NCc2ccco2)cc1 (stereo not drawn) | 31.4 | – |
| O=C(c1ccc[nH]c1=S)N1CCN(S(=O)(=O)c2ccc(Br)cc2Cl)CC1 | 54.6 | – |
| Cc1ccc(CNC(=O)C2CCCN2C(=O)NCc2ccccc2)cc1 (stereo not drawn) | -1.6 | – |
| CN(C)N=Nc1ccc2nc[nH]c2c1 | 85.6 | – |
| CC(C)Nc1ncnc2c1nnn2Cc1ccccc1 | 51.7 | – |
| CC1CC(c2ccccc2)n2nc(NC(=O)c3cccs3)nc2N1 (stereo not drawn) | 90.6 | – |
| N#Cc1ccc(OCc2nnc(-c3ccc([N+](=O)[O-])cc3)o2)cc1 | 60.7 | – |
| O=C(CN1CCN(S(=O)(=O)c2ccc(F)cc2)CC1)NC1CC1 | 38.1 | – |
| O=C(COc1cc(Cl)c(Cl)cc1Cl)NCCc1ccccn1 | 41.2 | – |
| CCc1nnc(NS(=O)(=O)c2ccc(NS(=O)(=O)c3ccccc3)cc2)s1 | 52.4 | – |
| Cc1nc2cc(C(F)(F)F)ccc2n1CCNc1nc(-c2cc(Cl)c(N)c(Cl)c2)cs1 | 36.2 | – |
| CCNc1nc(NC(C)C)nc(OCCOC(=O)c2ccccc2)n1 | 51 | – |
| COC(=O)[C@@]1(Cc2ccccc2)[C@H]2c3cc(C(=O)N4CCCC4)n(Cc4ccc(C)o4)c3C[C@H]2CN1C(=O)c1ccccc1 | 69 | – |
| COc1ccc(C2CC(c3ccc([N+](=O)[O-])cc3)=NN2C(C)=O)cc1 (stereo not drawn) | 74.6 | – |
| COc1ccc(S(=O)(=O)Nc2ccc(F)cc2)c(C)c1C | 32.9 | – |
| COc1ccc(-c2csc(Cc3nc(O)cs3)n2)cc1 | 31.4 | – |
| O=C(NCc1cccs1)C1CCN(S(=O)(=O)c2ccc3c(c2)OCCO3)CC1 | 136 | – |

| SMILES | activity change, negative = inhibition [%] | Potency |
| --- | --- | --- |
| O=C(NCc1ccccn1)c1c(O)c2c([nH]c1=O)CCCC2 | 82.1 | – |
| Nc1ccccc1Sc1cc(Cl)nnc1Cl | 35.4 | – |
| O=C(CCC(=O)N1CCN(S(=O)(=O)c2ccccc2)CC1)NC1CCCc2ccccc21 (stereo not drawn) | 32.8 | – |
| CC(C)(C)C(=O)OCc1nc(-c2ccc(O)c(O)c2)cs1 | 34.7 | – |
| O=S(=O)(Nc1nccs1)c1ccc2c(c1)OCCO2 | 44.3 | – |
| Cc1cc(C)c(C#N)c(SCc2ccc3c(c2)OCO3)n1 | 41.7 | – |
| Cc1cc(C)n(-c2ccc3nncn3n2)n1 | 61.7 | – |
| O=c1cc(CO)oc(C(Nc2cccc([N+](=O)[O-])c2)c2ccccn2)c1O (stereo not drawn) | 37.9 | – |
| CN(C)c1ccc(C=C2C(=O)OC3(CCCC3)OC2=O)cc1 | 73.8 | – |
| O=C(Oc1ccc(-c2nc(-c3ccccn3)no2)cc1)c1ccccc1 | – | 14.1 µM (active) |
| O=C(Cc1cccs1)Nc1nnc(SCc2ccc(F)cc2)s1 | 45.8 | – |
| C=CCN(C(=O)Nc1ccc2oc(C)nc2c1)c1ccccc1 | 42.5 | – |
| CCOC(=O)c1cnc(SCC(=O)Nc2cccc(OC)c2)nc1N | 34.7 | – |
| Cc1ccc(S(=O)(=O)c2c(N)n(C)c3nc4ccccc4nc23)cc1 | 62.8 | – |
| CCC1CCCCN1CCCNC(=O)Cn1nc(-c2ccccc2)ccc1=O (stereo not drawn) | 37.6 | – |
| COc1cccc(CNC(=O)CCC2CCCN(C(=O)c3cc(C)[nH]n3)C2)c1 (stereo not drawn) | 58.5 | – |
| COC(=O)C1=C(C)NC(=O)CC1c1ccccc1OC (stereo not drawn) | 79.9 | – |
| COc1ccccc1C(=O)N/C(=C/c1ccco1)C(=O)Nc1ccc(C(=O)O)cc1 | 30.1 | – |
| COc1cccc(Nc2ncccc2C(=O)O)c1 | 31.1 | – |
| CCOC(=O)c1c(C)oc2cc(Br)c(OCC(N)=O)cc12 | 2.63 | – |
| O=S(=O)(c1ccc(F)cc1)N1CCN(C(=S)NCc2ccco2)CC1 | 38.3 | – |
| S=c1[nH]nc(-c2cccs2)n1/N=C/c1cn(-c2ccccc2)nc1-c1ccc(Cl)cc1 | 39.3 | – |
| O=C(Nc1ccccc1)c1nnsc1S(=O)(=O)c1ccc(Cl)cc1 | 32.3 | – |
| Cc1ccc(Cn2c(SCC(=O)N/N=C/c3ccccc3OCC(=O)O)nc3ccccc32)cc1 | 50.4 | – |
| O=[N+]([O-])c1cc(Br)c(O)c(/C=N/Nc2nc3ccccc3s2)c1 | 59.9 | – |
| Cc1cc(NC(=O)CSc2nnc(-c3ccc(Cl)s3)o2)no1 | 98.8 | – |
